Inconclusive results are not listed. Active and inactive are the calls of the source. Calls come from the whole dose curve; as a rule, active = well fitted curve in the direction sought with a large enough effect; inconclusive = small, poorly fitted or top-dose-only effect, or another doubt; inactive = no such curve, though single readings can be large; an effect the other way counts as inactive or inconclusive.
Legend:
[1] = target: Glutathione peroxidase 1 (Homo sapiens) (UniProt P07203); test: Primary qHTS Assay for Inhibitors of Recombinant Selenoprotein Glutathione Peroxidase 1 (GPX1) (AID 1845191); note: nearly all actives have a fitted effect of over 65% in size; for activity, negative = inhibition: % is set by controls: 0 for no effect and ±100 for the full control effect
Chain of Glutathione peroxidase 1 (Homo sapiens) (P07203 whole entry, looked up): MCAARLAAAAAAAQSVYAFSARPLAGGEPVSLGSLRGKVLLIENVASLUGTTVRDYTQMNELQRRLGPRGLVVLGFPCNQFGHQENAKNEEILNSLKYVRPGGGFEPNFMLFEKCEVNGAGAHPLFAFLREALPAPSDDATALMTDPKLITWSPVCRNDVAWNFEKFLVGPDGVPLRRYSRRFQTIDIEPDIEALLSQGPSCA
Method in brief: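 GPX1 10 nM, GR 100 nM, GSH 1 mM, NADPH 0.5 mM, CHP 0.5 mM (final). 30-min cpd preincubation, RT. Ex340/Em450 read t=0, t=15 min.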

[2] = target: Phospholipid hydroperoxide glutathione peroxidase GPX4 (Homo sapiens) (UniProt P36969); test: Primary qHTS Assay for Inhibitors of Recombinant Selenoprotein Glutathione Peroxidase 4 (GPX4) (AID 1845192); note: nearly all actives have a fitted effect of over 65% in size
Chain of Phospholipid hydroperoxide glutathione peroxidase GPX4 (Homo sapiens) (P36969 whole entry, looked up): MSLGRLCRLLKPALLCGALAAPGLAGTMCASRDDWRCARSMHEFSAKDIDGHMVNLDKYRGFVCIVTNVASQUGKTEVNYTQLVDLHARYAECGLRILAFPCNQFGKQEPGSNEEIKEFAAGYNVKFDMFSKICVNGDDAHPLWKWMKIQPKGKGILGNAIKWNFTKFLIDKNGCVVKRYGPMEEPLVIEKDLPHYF
Method in brief: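 qHTS, GR-coupled: GPX4 200 nM + cpd 30 min RT → GSH 1 mM, NADPH 0.5 mM, GR 100 nM → CHP 0.5 mM start; fluor 340/450 at t0 and t15 min; no-enzyme wells as control.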

[3] = target: Luciferin 4-monooxygenase (Photinus pyralis) (UniProt P08659); test: Primary firefly luciferase (FLuc) qHTS assay for identification of artifact compounds. (AID 1845220); settings: outcome: dose series up to 54.1 µM;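 note: plate controls were DMSO vehicle for no effect and no enzyme for full effect; nearly all actives have a fitted effect of over 60% in size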
Method in brief: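 Reaction readout was CCD-imaged luminescence, taken 5 min after adding 10 nM purified firefly enzyme to compound-treated wells holding 10 uM luciferin and ATP in pH 7.6 buffer.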

[4] = Primary fluorescence-based thiol-reactive (MSTI) qHTS assay for identification of artifact compounds. (AID 1845221);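 note: thiol-reactive compounds lower the probe fluorescence signal; nearly all actives have a fitted effect of over 65% in size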
Method in brief: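 Probe: MSTI 4 uM, PBS pH 7.4, 2% DMSO. Incubation 1 h, RT, light-protected. Readout fluorescence 525/598 nm.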

[5] = test system: Nanoluciferase (engineered Oplophorus gracilirostris luciferase); test: Primary Nanoluciferase (NLuc) qHTS assay for identification of artifact compounds. (AID 1845222);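 note: NLuc secreted into diluted conditioned medium of S16 cells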
Method in brief: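 Concentration-response data were obtained by luminescence after 5 min with Nano-Glo substrate at 1:100. The enzyme was diluted S16 NLuc-expressing cell medium, preincubated with compound for 15 min at RT. Curves were fitted with a 4-parameter Hill model.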

[6] = Primary redox qHTS assay for identification of artifact compounds. (AID 1845223);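 note: 0% = DMSO and 100% = reference compound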
Method in brief: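 Redox-cycling detection via DTT (250 uM final) oxidation coupled to Amplex Red (25 uM)/HRP (250 mU/mL) in HBSS. 15 min preincubation plus 30 min after DTT, room temperature. Ex/Em 525/598 nm; 4-parameter Hill fit against DMSO and 10 uM DA3003.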

[7] = qHTS profiling for inhibitors of Plasmodium falciparum proliferation (AID 504749); note: nearly all actives have a fitted effect of over 60% in size; note: potency is the fitted concentration of half-maximal effect;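 for activity, negative = inhibition: 0% = DMSO vehicle and full inhibition = artemisinin control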; settings: P. falciparum in erythrocytes, SYBR Green DNA, 72 h
Method in brief: (§1)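 Fluorescence of SYBR Green-bound parasite DNA, read at 485/535 nm, served as the growth measure. Infected erythrocytes were cultured with compound 72 h; artemisinin (0.29 uM) and DMSO wells defined the normalization range.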

3D7 = test: as above; settings: P. falciparum in erythrocytes, SYBR Green DNA, 72 h; series mostly up to 28.7 µM
Method in brief: as §1

[8] = at 28.7 µM (top of the series), parasite line A
[9] = at 28.7 µM (top of the series), parasite line B
[10] = at 12.8 µM (top of the series), parasite line A
[11] = at 12.8 µM (top of the series), parasite line B

CCCCS(=O)(=O)N[C@@H](Cc1ccc(OCCCCC2CCNCC2)cc1)C(=O)O
inactive: Potency [1] | Potency [2] | outcome [3] | Potency [4] | Potency [5] | outcome [6]

CN(C)/N=N/c1nc[nH]c1C(N)=O
inactive: Potency [1] | Potency [2] | activity, negative = inhibition [7, 8] 8.05% | activity, negative = inhibition [7, 9] 1.17% | Potency (3D7)

COc1ccc(CCN2CCC(Nc3nc4ccccc4n3Cc3ccc(F)cc3)CC2)cc1
active: Potency ([7]; parasite line A) 1.41 µM | Potency ([7]; parasite line B) 2.24 µM | Potency (3D7) 1.78 µM
inactive: Potency [1] | Potency [2]

CCCCOc1ccc(OCCCN2CCOCC2)cc1
inactive: Potency [1] | Potency [2] | activity, negative = inhibition [7, 10] 9.41% | activity, negative = inhibition [7, 11] 8.45% | Potency (3D7)

NCCC(O)(P(=O)(O)O)P(=O)(O)O
inactive: Potency [1] | Potency [2] | activity, negative = inhibition [7, 8] 4.48% | activity, negative = inhibition [7, 9] -11.5% | Potency (3D7)

CCCCCCCCCCCCCCCCOP(=O)([O-])OCC[N+](C)(C)C
inactive: Potency [1] | Potency [2] | activity, negative = inhibition [7, 8] -1.43% | activity, negative = inhibition [7, 9] 12.3% | Potency (3D7)

CCCCC1=NC2(CCCC2)C(=O)N1Cc1ccc(-c2ccccc2-c2nn[nH]n2)cc1
inactive: Potency [1] | Potency [2] | activity, negative = inhibition [7, 8] -0.908% | activity, negative = inhibition [7, 9] -26.5% | Potency (3D7)

CCOC(=O)c1cccc(N)c1
inactive: Potency [1] | Potency [2] | activity, negative = inhibition [7, 8] 6.66% | activity, negative = inhibition [7, 9] 6.86% | Potency (3D7)

COc1cccc(CCc2ccccc2OCC(CN(C)C)OC(=O)CCC(=O)O)c1 (stereo not given)
inactive: Potency [1] | Potency [2]
active: Potency ([7]; parasite line B) 6.31 µM | Potency (3D7) 10 µM

C[C@@H](CN(C)C)CN1c2ccccc2Sc2ccccc21
inactive: Potency [1] | Potency [2] | activity, negative = inhibition [7, 10] 1.53% | activity, negative = inhibition [7, 11] 7.77% | Potency (3D7)

CCN1CCCC1=O
inactive: Potency [1] | Potency [2] | activity, negative = inhibition [7, 8] 3.13% | activity, negative = inhibition [7, 9] 11.2% | Potency (3D7)

CCOC(=O)n1ccn(C)c1=S
inactive: Potency [1] | Potency [2] | activity, negative = inhibition [7, 10] 10% | activity, negative = inhibition [7, 11] -6.82% | Potency (3D7)

C[C@@H]1C[C@H]2[C@@H]3CCC4=CC(=O)C=C[C@]4(C)[C@@]3(F)[C@@H](O)C[C@]2(C)[C@H]1C(=O)CO
inactive: Potency [1] | Potency [2] | activity, negative = inhibition [7, 8] -3.59% | activity, negative = inhibition [7, 9] -8.33% | Potency (3D7)

O=c1c(-c2ccccc2)c1-c1ccccc1
inactive: Potency [1] | Potency [2]
active: Potency ([7]; parasite line A) 11.2 µM | Potency ([7]; parasite line B) 10 µM | Potency (3D7) 11.2 µM
